# Source: PubChem (National Center for Advancing Translational Sciences (NCATS))
# HT1080NT lethal: kills 2HG-producing HT-1080-NT fibrosarcoma cells. HT-1080-NT fibrosarcoma viability, CellTiter-Glo ATP luminescence, 48 h. Potency, µM (titrated, usually from 46.1 µM), inactives show at the highest dose activity, negative = less viability, actives largely listed as cytotoxic. actives 1.6% (n = 360,000);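 further: NT is the 2HG producing partner of a matched IDH1 knockdown line; 0% = DMSO-treated cells and -100% = media-only wells without cells; nearly all actives have a fitted effect of over 55% in size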
#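 Viability by CellTiter-Glo luminescence after 48 h compound exposure at 37C of HT-1080-NT cells (750/well, RPMI, 5% FBS). % activity scaled between DMSO wells and medium-only wells, then curve-fitted and categorized by curve class.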
# SW480 rereplic: DNA re-replication induction in SW480 cells; SW480 DNA re-replication, Hoechst DNA content imaging, 48 h; Potency, µM (highest dose often 46.1 µM), without a hit: at the highest dose re-replication activation, actives largely listed as activators; actives 1.8% (n = 340,000); AID 624297; further: % of control where 0% means no effect; nearly all actives have a fitted effect of over 55% in size
#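 First, 250 cells per well were seeded. Next, compound or vehicle (23 nL) was pinned in, plates sat 48 hr at 37 C. Finally Hoechst was added for 40 min before fluorescence scanning.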
# KB-V1 cytotox: kills drug-selected multidrug resistant KB-V1 cells. KB-V1 MDR cells viability, CellTiter-Glo, 72 h. Potency, µM (doses to about 46.1 µM), most hits filed as cytotoxic. actives 3.4% (n = 400,000); further: on the % scale 0 is the no-effect control and ±100 the full control effect; nearly all actives have a fitted effect of over 60% in size
#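 Potencies derive from concentration-effect curves fitted to normalized luminescence (CellTiter-Glo) of KB-V1 cells treated for 72 h at 37 degrees C in phenol-red-free DMEM containing 10% FBS.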
# KB-3-1 cytotox: KB-3-1 parental cell cytotoxicity; AID 1347075; actives 1.4% (n = 400,000); Potency, µM (top dose mostly 46.1 µM), actives largely listed as cytotoxic; KB-3-1 viability, CellTiter-Glo ATP luminescence, 72 h; further: on the % scale 0 is the no-effect control and ±100 the full control effect; nearly all actives have a fitted effect of over 60% in size
#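 72 h, 37 °C compound treatment of KB-3-1 parental cells; CellTiter-Glo added, 10 min, luminescence read. Data corrected against DMSO-only plates and normalized before curve fitting.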
# MCF10A rerep: inducers of DNA re-replication in MCF 10A breast cells | actives 2.9% (n = 350,000) | Potency, µM (top dose mostly 46.1 µM), without a hit: at the highest dose activity, positive = re-replication, actives largely listed as activators | MCF 10A DNA re-replication, Hoechst nuclear intensity, 48 h; further: % of control where 0% means no effect; nearly all actives have a fitted effect of over 50% in size
# HT1080 IDH1KD tx: HT-1080 IDH1 knockdown cell toxicity (counter line); HT-1080 IDH1 knockdown viability, ATP luminescence, 48 h; Potency, µM (titrated, usually from 46.1 µM), for the others: top-dose activity, negative = toxicity, usual class: cytotoxic; actives 2% (n = 360,000); AID 686971;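 further: 0% = DMSO wells and -100% = cell-free medium wells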
#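 Luminescent ATP read-out (CellTiter-Glo, 10 min at room temperature) after 48 h compound exposure at 37 °C gave viability of IDH1-knockdown HT-1080 cells. Activity was normalised to DMSO and cell-free wells, then fitted as concentration-response curves.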
# Active calls of the source: *; i = inactive; ? = inconclusive; nt = no result given; [ ] = remark or other dose. Rows were chosen to be rich in hits. Some 8% of all compounds tested hit in one or more screens of this group. The call rests on the fitted dose curve; in most records, active means well fitted curve in the direction sought with a large enough effect; inconclusive means small, poorly fitted or top-dose-only effect, or another doubt; inactive means no such curve, though single readings can be large; an effect the other way counts as inactive or inconclusive. Potency means the concentration at half of the fitted maximal effect.
SMILES,HT1080NT lethal,SW480 rereplic,KB-V1 cytotox,KB-3-1 cytotox,MCF10A rerep,HT1080 IDH1KD tx
Cc1ccc(NC(=O)Cn2nc(C)c([N+](=O)[O-])c2C)cc1C,0.2%,1.9%[1.84 µM],i,i,-26.9%,-12.6%
O=C(NCc1ccco1)c1cccc(NC(=O)c2ccco2)c1,?,?,i,7.31µM*,?,-16.3%
NS(=O)(=O)c1ccc(N2N=C(c3ccc(Br)cc3)CC2c2ccc(F)cc2)cc1 (stereo not drawn),6.51µM*,?,?,?,1.84µM*,11.6µM*
COc1ccc(OC)c(S(=O)(=O)Nc2ccc3c(c2)C(=O)OC3)c1,18.4µM*,12.9%,i,i,9.8%,20.6µM*
Cc1ccc(CNC(=O)CN(C)S(=O)(=O)c2ccc3c(c2)c(=O)n(C)c(=O)n3C)cc1,nt,nt,i,i,nt,nt
Oc1cccc(-c2nc3c4c(ncn3n2)-c2ccccc2CC42CCCC2)c1,?,-4.3%,7.31µM*,i,2.06µM*,11.2µM*
CCOC(=O)c1sc2ncn(CC(=O)Nc3ccc(OC)c(Cl)c3)c(=O)c2c1C,nt,nt,i,i,nt,nt
COc1cccc(/C=N/NC(=S)NC2CC3CC2C2C=CCC32)c1O (stereo not drawn),-3.3%,13.8%,i,i,?,-11.4%
O=C(NNc1ccc(F)cc1F)c1cccs1,-29.9%,nt,nt,nt,nt,?
O=C(CN(Cc1ccc(Cl)c(Cl)c1)S(=O)(=O)c1ccccc1)N/N=C\c1ccc2c(c1)OCO2,?,?,20.6µM*,?,19.0%,-6.5%[9.24 µM]
Cc1cc(NC(=O)c2ccccc2NS(=O)(=O)c2c(C)c(C)cc(C)c2C)no1,-8.7%,9.2µM*,i,i,11.6µM*,8.8%[9.24 µM]
Cn1ncc(C(=O)N2CCN(c3ccc(F)cc3)CC2)c1C1CCN(C(=O)OC(C)(C)C)CC1,nt,nt,i,i,nt,nt
COc1ccc(-c2cc(=O)n(-c3ccc([N+](=O)[O-])cc3)[nH]2)cc1,?,-0.4%,i,?,16.4µM*,?
CC(C)(C)c1ccc(/C=N/OCC(=O)NCc2ccc(F)cc2)cc1,?,20.6µM*,?,i,?,?
CCCCOc1ccc(/C(O)=C(\C#N)c2nc3ccccc3[nH]2)cc1,1.6%,3.0%,i,i,0.7%,10.6%
COc1ccc(OC)c(NC(=O)c2cc3c(=O)oc4ccccc4c3s2)c1,nt,nt,?,i,nt,nt
Cc1ccc(NC(=O)Nc2ccccc2)cc1[N+](=O)[O-],23.2%,-5.2%,?,i,-0.6%,18.2%
O=C1CN(C(=O)COC(=O)c2ccccc2O)c2ccccc2N1,?,-1.6%,i,i,-3.3%,18.2%
CC(OC(=O)CCOc1ccccc1)C(=O)Nc1ccc(Cl)cn1 (stereo not drawn),0.3%,?,i,i,16.4µM*,12.9%
CC(=O)[C@H]1CC[C@H]2[C@@H]3CC=C4C[C@@H](O)CC[C@]4(C)[C@H]3CC[C@]12C,28.8%,-0.7%,?,?,-2.1%,3.9%
c1ccc2[nH]c(-c3ccc4c(c3)OCO4)nc2c1,25.9µM*,?,13µM*,?,8.7%,25.9µM*
Cc1ccc(S(=O)(=O)N2CCN(c3ccnc(-c4cccs4)n3)CC2)cc1,1.0%,nt,nt,nt,nt,1.4%
CSc1ccc(/C=C/c2cc(=O)c3ccccc3[nH]2)cc1,-9.2%,13.2%,3.66µM*,i,?,-14.0%
CC(=O)c1ccc(NC2=C(N3CCOCC3)C(=O)c3ccccc3C2=O)cc1,?,2.5%,25.9µM*,i,0.0%,?
Cc1nc2ccc(S(=O)(=O)NC(CC(C)C)C(=O)NCc3ccc(Cl)cc3)cc2s1 (stereo not drawn),nt,nt,i,i,nt,nt
SMILES,HT1080NT lethal,SW480 rereplic,KB-V1 cytotox,KB-3-1 cytotox,MCF10A rerep,HT1080 IDH1KD tx
COC(=O)c1cc(NC(=O)c2cc(-c3ccc(C(F)(F)F)cc3)oc2C(F)(F)F)ccc1N1CCOCC1,-2.0%,5.8µM*,?,?,22.4%,-2.6%
O=C(CN1C2=NCCCN2c2ccccc21)c1ccc(Br)s1,?,-1.9%,10.3µM*,?,-1.5%,-27.8%
COc1ccc(C(=O)Nc2ccccc2C(=O)OCc2cc(=O)n3nc(C4CC4)sc3n2)cc1,nt,nt,i,i,nt,nt
Cc1ccc(C)c(CSc2nc3[nH]ncc3c(=O)[nH]2)c1,1.3µM*,3.66µM*,0.517µM*,1.16µM*,?,1.84µM*
Cc1cccc(/C(N)=N/OC(=O)c2ccoc2C)c1,?,12.6%,?,?,?,16.4µM*
COc1ccc(/C(=N/Nc2ncnc3ccccc23)C(=O)O)cc1,23.1µM*,?,i,i,15.0%,23.1µM*
COc1ccc(/C=C2\SC(=O)N(CCNC(=O)Cc3coc4cc(OC)ccc34)C2=O)cc1,-9.8%,12.8%,5.8µM*,?,7.4%,-6.5%
COc1ccc(Cl)cc1NC(=O)Cn1nnc(C(=O)NCc2cccs2)c1N,nt,nt,?,7.31µM*,nt,nt
Clc1cccc(Cl)c1CO/N=C/c1c(-c2ccccc2)nc2n1CCS2,?,12.1%,12.6µM*,?,?,-30.0%
CCOC(=O)c1ccc(NC(=O)c2nc(S(=O)(=O)Cc3ccccc3)ncc2Cl)cc1,5.8µM*,-5.5%,?,20.6µM*,2.91µM*,2.91µM*
CCN1C(=O)C(CC(=O)Nc2cccc(C(C)=O)c2)S/C1=N\c1ccccn1 (stereo not drawn),-6.2%,17.3%,i,i,4.5%,-2.4%
Cc1ccc2c(c1)nnn2C1CCN(S(=O)(=O)c2ccc(C(=O)NC3CCCC3)cc2)CC1,-3.8%,4.8%,?,i,-3.3%,-7.3%
Cc1nc(S(=O)(=O)c2ccc(Cl)cc2)nc2c1CCC2,-0.6%,10.0%,14.6µM*,i,8.7%,0.2%
CCC(Sc1nc2ccncc2[nH]1)C(=O)Nc1ccc(F)cc1 (stereo not drawn),nt,nt,?,i,nt,nt
CCOC(=O)c1c(C)oc2nc(C)nc(Nc3cc(C)cc(C)c3)c12,nt,nt,i,i,nt,nt
CC(C)=CCn1c2ccc(NC(=O)NCc3ccc(F)cc3)cc2c(=O)n1C,?,nt,i,4.61µM*,nt,2.31µM*
COc1ccc(-n2c(CCc3ccccc3)nnc2SCC(=O)c2ccccc2)cc1,-2.4%,2.5%,9.2µM*,?,?,-4.3%
COc1ccc(-c2csc(C(C)(O)c3ccccc3)n2)cc1 (stereo not drawn),?,nt,i,i,nt,?
O=C(Nc1ccc2c(c1)CCC2)c1cnn2c1NC(c1ccco1)CC2C(F)(F)F (stereo not drawn),?,25.0%,i,i,?,23.1µM*
Cc1cc(C)nc(N2CCC(C(=O)NC3CCCc4ccccc43)CC2)n1 (stereo not drawn),-2.3%,-5.8%,i,i,4.6%,7.6%
